Assay results: PubChem BioAssay
Values joined by “and” are separate entries in the source; they are usually repeats but may differ in a detail not shown here. Equal entries are not always repeated. Active and inactive are the calls of the source.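 The calls were made as follows, unless noted: active = compounds whose cell count with miR-34 switched on is under 0.7 times the count with it off; inactive = the rest.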

How the values were obtained:
[1] = hESC survival regulators, cell-based (AID 493140; call rule not given here;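 also: cells exposed to compounds for four days before counting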); details: human embryonic stem cell survival screen; stronger effect = higher value
[2] = liver-stage malaria parasite growth inhibition, primary screen, cell-based, HepG2, luciferase luminescence, HepG2 viability (AID 624349; in the data active = parasite load remaining mostly below about 12%, no sharp cut-off; inactive = mostly above about 10%;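 also: 100% = mean of DMSO negative control wells on the same plate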); details: P. berghei liver stage in HepG2, luciferase luminescence, concentration not given here; parasite load remaining: stronger effect = lower value; viability: measured here: HepG2 viability without parasites
[3] = stimulators of nuclear beta-catenin in C2C12, primary screen, imaging, WNT3A-conditioned medium, mouse C2C12, NPC library (AID 1117326; in the data active = nuclear beta-catenin stimulation mostly above about 4.2%, no sharp cut-off; inactive = mostly below about 10%); details: stronger effect = higher value
[4] = stimulators of insulin release from INS-1E, primary screen, cell-based, 5 mM glucose, NPC library (AID 1117329;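 active = compound raises insulin release from rat beta cells at 5 mM glucose, no numeric limit stated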); details: rat INS-1E insulin secretion, at 10 µM, stronger effect = higher value
[5] = growth inhibition of GSK3B-pretreated HCT116 cells – cell-based, CellTiter-Glo, 0.2 to 20 µM (AID 1117336;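 active = compounds lowering colon cancer cell viability after pretreatment blocking the GSK3B kinase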); details: HCT116 viability after GSK3B inhibitor, at 20 µM, stronger effect = higher value
[6] = inhibition of endothelial tube formation, primary screen, imaging, VEGF stimulated, CD31 staining, tube area, NPC library (AID 1117340;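 active = compound that reduces growth-factor-driven endothelial tube area in a mixed cell culture, no cutoff stated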); details: VEGF-stimulated ADSC/ECFC co-culture, at 10 µM, stronger effect = higher value
[7] = glucagon-like peptide 1 release enhancers, primary assay, NCI-H716 cell line, NPC library (AID 1117341;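 active = compound raises GLP1 secretion from the human gut endocrine cells, with no numeric limit stated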); details: NCI-H716 cells, at 10 µM, stronger effect = higher value
[8] = HCT116 colon cancer cell growth inhibition, primary screen, CellTiter-Glo luminescence, NPC library (AID 1117342;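 active = compounds that lower survival of HCT116 colon cancer cells in the luminescence readout, no numeric limit stated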); details: at 20 µM (top of the series)
[9] = CellTiter-Glo luminescent readout of SW480 viability loss, NPC library primary (AID 1117343;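 active = compounds that lower viability of the colon cancer cells in the luminescence readout, with no numeric limit stated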); details: CellTiter-Glo luminescence; at 20 µM (top of the series) unless noted
[10] = decreased DLD-1 cellular survival, CellTiter-Glo luminescent readout, NPC compound collection, primary HTS (AID 1117346;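 active = compounds that lower survival of DLD-1 colon cancer cells in the luminescence readout, no cutoff given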); details: DLD-1 viability, CellTiter-Glo luminescence; at 20 µM (top of the series)
[11] = differential killing of epithelial or mesenchymal cells, primary screen, imaging, PC-3E GFP, TEM4-18 mCherry, co-culture (AID 1345086;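 active = compounds killing one labelled cell type while sparing the other, by normalised counts and ratio limits, not self-fluorescent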;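 as to all read-outs here: cells exposed to compound for 72 h before imaging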;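 as to red/green cell ratio (normalised): normalised mesenchymal count divided by normalised epithelial count so high means epithelial killing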); details: imaging cell counts, at 1 µM; for red/green cell ratio (normalised): actives lie on both sides, counts scaled to control wells, 1 = unselective
[12] = sensitizers of A549 cells to miR-34 induction, primary screen, imaging, A549 dox-inducible miR-34, nuclei and caspase counts (AID 1347080); details: A549 miR-34 inducible, Hoechst nuclei count, 48 h
[13] = survival rescue of mitochondrial mutant cells in low glucose, primary screen, MELAS cybrids, Rieske KO mouse fibroblasts, CellTiter-Glo (AID 1508586;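 active = mean z-score across replicates of 1.96 or higher in either the MELAS or the Rieske mutant cell line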;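 also: z relative to plate mean and SD of compound and empty wells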)
[14] = molecular target: NAD(+) hydrolase SARM1 (Homo sapiens) (UniProt Q6SZW1); test: SARM1 TIR NADase inhibitors, cell lysate, NAD-Glo luminescence (AID 1508614;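 active = compound whose remaining NAD level is above about 45 nM, limit read from the data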;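 also: higher remaining NAD means stronger inhibition of SARM1 NADase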); details: SAM-TIR HEK293T lysate NADase, at 1 µM, stronger effect = higher value
[15] = measured here: epithelial PC-3E GFP cell survival
[16] = measured here: mesenchymal TEM4-18 mCherry cell survival
[17] = stronger effect = lower value, cell number ratio, induced over uninduced
[18] = measured here: relative caspase fold change +Dox/-Dox
[19] = measured here: total cells with miR-34 induction, stronger effect = lower value
[20] = measured here: total cells without miR-34 induction
[21] = MELAS cybrid survival, CellTiter-Glo 48 h, stronger effect = higher value
[22] = Rieske KO mouse fibroblast survival, CellTiter-Glo 72 h

NAD(+) hydrolase SARM1 (Homo sapiens), sequence (Q6SZW1 whole entry, looked up): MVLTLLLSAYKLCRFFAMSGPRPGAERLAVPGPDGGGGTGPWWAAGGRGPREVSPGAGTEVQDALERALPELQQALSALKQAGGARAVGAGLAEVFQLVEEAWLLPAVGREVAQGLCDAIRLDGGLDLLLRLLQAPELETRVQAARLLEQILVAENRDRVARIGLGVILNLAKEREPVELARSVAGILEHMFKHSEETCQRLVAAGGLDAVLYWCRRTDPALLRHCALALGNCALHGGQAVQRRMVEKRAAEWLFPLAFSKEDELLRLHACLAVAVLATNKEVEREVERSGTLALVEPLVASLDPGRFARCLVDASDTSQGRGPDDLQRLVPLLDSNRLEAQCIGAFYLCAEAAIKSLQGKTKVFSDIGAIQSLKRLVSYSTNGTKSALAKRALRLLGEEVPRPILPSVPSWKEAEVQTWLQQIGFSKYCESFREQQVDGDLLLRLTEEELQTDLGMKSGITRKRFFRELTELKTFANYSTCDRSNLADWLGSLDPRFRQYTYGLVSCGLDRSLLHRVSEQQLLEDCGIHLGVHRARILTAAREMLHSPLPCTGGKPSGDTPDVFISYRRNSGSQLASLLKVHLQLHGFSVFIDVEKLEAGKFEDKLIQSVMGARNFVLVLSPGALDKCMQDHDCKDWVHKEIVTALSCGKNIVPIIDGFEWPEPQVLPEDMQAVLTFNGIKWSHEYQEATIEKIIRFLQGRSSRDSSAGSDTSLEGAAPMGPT

Cc1cc2c(cc1S(N)(=O)=O)S(=O)(=O)CCC2
survival [1]: 26.1 (inactive)
parasite load remaining [2]: 38.3% (inactive) and 103% (inactive)
viability [2]: 50.2% and 93.9%
nuclear beta-catenin stimulation ([3]; at 10 µM): -0.4% (inactive)
nuclear beta-catenin stimulation ([3]; stimulation, at 2 µM): 1%
insulin secretion stimulation [4]: 1.4% (inactive)
viability decrease [5]: -10.3% (inactive)
tube area decrease [6]: 3.5% (inactive)
GLP1 secretion stimulation [7]: -0.7% (inactive)
inhibition of viability [8]: -0.03% (inactive)
viability decrease (inhibition) [9]: 3.2% (inactive)
viability decrease (inhibition) [10]: -1.8% (inactive)
red/green cell ratio (normalised) [11]: 0.91 (inactive)
normalised cell number [11, 15]: 0.86
normalised cell number [11, 16]: 0.78
fold change [12, 17]: 0.932 (inactive)
fold change [12, 18]: 1.01
cell count [12, 19]: 8570
cell count [12, 20]: 9200
z-score [13, 21]: -0.881 (inactive)
z-score [13, 22]: 0.124
remaining NAD [14]: 10 nM (inactive)

CN(C)CC/C=C1\c2ccccc2Sc2ccc(Cl)cc21
parasite load remaining [2]: 79% (inactive) and 61.2% (inactive) and 17.9% (inactive)
viability [2]: 83.4% and 97.6% and 84.5%
nuclear beta-catenin stimulation ([3]; at 10 µM): 1.8% (inactive)
nuclear beta-catenin stimulation ([3]; stimulation, at 2 µM): 0.5%
insulin secretion stimulation [4]: 20.8% (active)
viability decrease [5]: 51.1% (active)
tube area decrease [6]: 42.6% (active)
GLP1 secretion stimulation [7]: 15.7% (inactive)
inhibition of viability [8]: 94.8% (active)
viability decrease (inhibition) [9]: 127% (active)
viability decrease (inhibition) [10]: 98.6% (active)
red/green cell ratio (normalised) [11]: 1.04 (inactive)
normalised cell number [11, 15]: 1.11
normalised cell number [11, 16]: 1.16
fold change [12, 17]: 0.848 (inactive) and 0.855 (inactive)
fold change [12, 18]: 1.41 and 2.28
cell count [12, 19]: 6900 and 9070
cell count [12, 20]: 8140 and 10600
z-score [13, 21]: 0.287 (inactive)
z-score [13, 22]: 0.968

CC(=O)N[C@@H](CCC(N)=O)C(=O)O
nuclear beta-catenin stimulation ([3]; at 10 µM): -2.5% (inactive)
nuclear beta-catenin stimulation ([3]; stimulation, at 2 µM): 0.1%
insulin secretion stimulation [4]: 2.8% (inactive)
viability decrease [5]: -2.5% (inactive)
tube area decrease [6]: 12.1% (inactive)
GLP1 secretion stimulation [7]: -3.6% (inactive)
inhibition of viability [8]: 0.7% (inactive)
viability decrease (inhibition) [9]: 9.6% (inactive)
viability decrease (inhibition) [10]: -3.7% (inactive)
red/green cell ratio (normalised) [11]: 0.96 (inactive)
normalised cell number [11, 15]: 0.97
normalised cell number [11, 16]: 0.93
fold change [12, 17]: 0.922 (inactive)
fold change [12, 18]: 0.675
cell count [12, 19]: 8950
cell count [12, 20]: 9710
remaining NAD [14]: 10 nM (inactive)

CC1(O)CCC(C(C)(C)O)CC1 (stereo not drawn)
nuclear beta-catenin stimulation ([3]; at 10 µM): -0.3% (inactive)
nuclear beta-catenin stimulation ([3]; stimulation, at 2 µM): 1.1%
insulin secretion stimulation [4]: 1.4% (inactive)
viability decrease [5]: -1.3% (inactive)
tube area decrease [6]: 2.4% (inactive)
GLP1 secretion stimulation [7]: -5.3% (inactive)
inhibition of viability [8]: 1.1% (inactive)
viability decrease (inhibition) [9]: 5.7% (inactive)
viability decrease (inhibition) [10]: -8.9% (inactive)
red/green cell ratio (normalised) [11]: 1.09 (inactive)
normalised cell number [11, 15]: 0.89
normalised cell number [11, 16]: 0.97
fold change [12, 17]: 0.976 (inactive)
fold change [12, 18]: 0.869
cell count [12, 19]: 8640
cell count [12, 20]: 8850
remaining NAD [14]: 10 nM (inactive)

NS(=O)(=O)c1ccc(C(=O)O)cc1
nuclear beta-catenin stimulation ([3]; at 10 µM): 1.5% (inactive)
nuclear beta-catenin stimulation ([3]; stimulation, at 2 µM): 1.6%
insulin secretion stimulation [4]: -0.4% (inactive)
viability decrease [5]: 15.4% (inactive)
tube area decrease [6]: -32.8% (inactive)
GLP1 secretion stimulation [7]: 2.9% (inactive)
inhibition of viability [8]: -10.4% (inactive)
viability decrease (inhibition) [9]: 21.5% (inactive)
viability decrease (inhibition) [10]: 3.9% (inactive)
red/green cell ratio (normalised) [11]: 0.82 (inactive)
normalised cell number [11, 15]: 1.25
normalised cell number [11, 16]: 1.03
fold change [12, 17]: 0.907 (inactive)
fold change [12, 18]: 1.07
cell count [12, 19]: 8630
cell count [12, 20]: 9520
remaining NAD [14]: 10 nM (inactive)

COc1cc(/C=C/C(N)=O)cc(OC)c1OC
nuclear beta-catenin stimulation ([3]; at 10 µM): 1.1% (inactive)
nuclear beta-catenin stimulation ([3]; stimulation, at 2 µM): 0.6%
insulin secretion stimulation [4]: 0.8% (inactive)
viability decrease [5]: -4.6% (inactive)
tube area decrease [6]: 11.9% (inactive)
GLP1 secretion stimulation [7]: 0.1% (inactive)
inhibition of viability [8]: -6% (inactive)
viability decrease (inhibition) [9]: 6.6% (inactive)
viability decrease (inhibition) [10]: 4.6% (inactive)
red/green cell ratio (normalised) [11]: 0.8 (inactive)
normalised cell number [11, 15]: 1.28
normalised cell number [11, 16]: 1.03
fold change [12, 17]: 0.933 (inactive)
fold change [12, 18]: 0.864
cell count [12, 19]: 8570
cell count [12, 20]: 9180
remaining NAD [14]: 10 nM (inactive)

CCCNC(C)(C)COC(=O)c1ccccc1
survival [1]: 15.2 (inactive)
parasite load remaining [2]: 69.3% (inactive)
viability [2]: 69.4%
nuclear beta-catenin stimulation ([3]; at 10 µM): 0.1% (inactive)
nuclear beta-catenin stimulation ([3]; stimulation, at 2 µM): 0.2%
insulin secretion stimulation [4]: 4.2% (inactive)
viability decrease [5]: 0.2% (inactive)
tube area decrease [6]: 6.5% (inactive)
GLP1 secretion stimulation [7]: 4% (inactive)
inhibition of viability [8]: -3.5% (inactive)
viability decrease (inhibition) [9]: 42.3% (inactive)
viability decrease (inhibition) [10]: 25.6% (inactive)
red/green cell ratio (normalised) [11]: 1.13 (inactive)
normalised cell number [11, 15]: 1.15
normalised cell number [11, 16]: 1.29
fold change [12, 17]: 0.976 (inactive)
fold change [12, 18]: 0.64
cell count [12, 19]: 9410
cell count [12, 20]: 9640
z-score [13, 21]: -0.122 (inactive)
z-score [13, 22]: -0.0308
remaining NAD [14]: 10 nM (inactive)

CC(C)COC(=O)c1ccc(N)cc1
nuclear beta-catenin stimulation ([3]; at 10 µM): 0.2% (inactive)
nuclear beta-catenin stimulation ([3]; stimulation, at 2 µM): 0.4%
insulin secretion stimulation [4]: -1.9% (inactive)
viability decrease [5]: -5.95% (inactive)
tube area decrease [6]: 0.5% (inactive)
GLP1 secretion stimulation [7]: 0.9% (inactive)
inhibition of viability [8]: 6.2% (inactive)
viability decrease (inhibition) [9]: 61.3% (active)
viability decrease (inhibition) [10]: 12.5% (inactive)
red/green cell ratio (normalised) [11]: 1.09 (inactive)
normalised cell number [11, 15]: 0.86
normalised cell number [11, 16]: 0.93
fold change [12, 17]: 0.964 (inactive)
fold change [12, 18]: 0.986
cell count [12, 19]: 8750
cell count [12, 20]: 9080
remaining NAD [14]: 10 nM (inactive)

NCCNCCNCCN
parasite load remaining [2]: 41.3% (inactive)
viability [2]: 163%
nuclear beta-catenin stimulation ([3]; at 10 µM): 0.6% (inactive)
nuclear beta-catenin stimulation ([3]; stimulation, at 2 µM): 0.7%
insulin secretion stimulation [4]: 0.4% (inactive)
viability decrease [5]: 0.25% (inactive)
tube area decrease [6]: -7.4% (inactive)
GLP1 secretion stimulation [7]: -0.1% (inactive)
inhibition of viability [8]: 4.7% (inactive)
viability decrease (inhibition) [9]: -40.9% (inactive)
viability decrease (inhibition) [10]: 3.2% (inactive)
red/green cell ratio (normalised) [11]: 0.86 (inactive)
normalised cell number [11, 15]: 1.02
normalised cell number [11, 16]: 0.88
fold change [12, 17]: 0.908 (inactive)
fold change [12, 18]: 4.46
cell count [12, 19]: 11700
cell count [12, 20]: 12900
remaining NAD [14]: 10 nM (inactive)
